# Experimental data reported in PubChem BioAssay AID493169 (National Center for Advancing Translational Sciences (NCATS), 2011).
# Results filed as inconclusive are left out. A number with no mark means an inactive call. Active and inactive are the calls of the source. Calls follow the shape of the dose curve; as a rule, active = well fitted inhibition curve with a large enough effect; inconclusive = small, poorly fitted or top-dose-only effect; inactive = flat fitted curve, though single readings scatter.
# Experiment: CHOP2 Reporter Counterscreen Assay for Inhibitors of Ubiquitin-specific Protease USP2a;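 also: activated enterokinase alone at 50 pM in a cell-free format rather than USP2a or CHOP2; nearly all actives have a fitted effect of over 55% in size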
# Conditions: purified enterokinase, fluorogenic substrate, 485/531 nm; series mostly up to 38.3 µM; activity change, negative = inhibition: at the top concentration
# Method in brief: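 Fluorescence (485/531 nm) read 10 min after adding 25nM reporter substrate to 50 pM activated EK preincubated 30 min RT with compound; Tris pH 8.0/CaCl2/CHAPS buffer. Data normalized to buffer-alone inhibition; concentration-response curves fitted.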
# % is scaled to controls: 0 for no effect and ±100 for the full control effect; potency is read from the fitted curve at half-maximal effect.
Compound,"activity change, negative = inhibition [%]",Potency
c1coc(CNc2nc(-c3cccs3)cs2)c1,-0.623,
COC(=O)C1Sc2[nH]c(=O)sc2C(c2ccc(Cl)cc2)C1C(=O)OC (centres undefined),-1.17,
O=C(Nc1ccc(S(=O)(=O)Nc2ncccn2)cc1)c1ccc(S(=O)(=O)N2CCCC2)cc1,-3.71,
Cc1noc(C)c1NC(=O)Nc1ccc2c(c1)C(=O)N([C@H](C)CO)C[C@H](C)[C@@H](CN(C)S(=O)(=O)c1ccccc1)O2,-0.98,
N=c1sccn1CC(=O)Nc1ccc(S(=O)(=O)N2CCOCC2)cc1,10.2,
Cc1ccc(/C(N)=N/OC(=O)Oc2ccccc2)cc1,-0.304,
CCOC(=O)N1CCN(CC(=O)n2c(C)c(C)c3ccccc32)CC1,-16.2,
CCOc1ccc(Cn2c(=O)sc3ccccc32)cc1OC,2.91,
O=C(Nc1nc(-c2ccco2)c(-c2ccco2)s1)C1CC(=O)N(c2ccc3c(c2)OCCO3)C1 (centres undefined),,4.47 µM (active)
COC(=O)CC1Oc2ccc(C)cc2NC1=O (centres undefined),-0.941,
O=C(O)C1CCN1C1CCCCC1 (centres undefined),-1.7,
COc1cccc(NC(=O)Cc2ccccc2)c1,8.41,
CC(C)CC(=O)Nc1cccc(-c2nc3ccccc3o2)c1,-0.733,
CC1CCCCC1NC(=O)CSCC(=O)O (centres undefined),4.32,
CN(C)CCCN1C(=O)C(=O)/C(=C(/O)c2ccncc2)C1c1cccnc1 (centres undefined),0.275,
CCn1c(SCC(=O)NCCc2ccccc2)nnc1-c1cccs1,2.03,
COc1ccc2[nH]c(=O)c(CN(C)C(=O)C3CCCCC3)cc2c1,-2.09,
CCOC(=O)c1c(C)[nH]c(C(=O)COC(=O)CSC)c1C,1.66,
COc1ccc2nc(C)cc(SCC(=O)N/N=C/c3c(OC)ccc4ccccc34)c2c1,-0.214,
